Data published in PubChem BioAssay (NCI).
About 79,000 compounds went through this panel and 15% of them were active in at least one assay; those are over-represented in the sample as a whole. Values without a mark were called inactive. Activity calls are given as the source filed them. No stated cut-off is given here; in the data, active means growth inhibition above about 70%; inactive means the rest.

Tests used:
[1] = NCI Yeast Anticancer Drug Screen. Data for the rad52 strain (AID 147);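 further: 0% = growth of vehicle-treated control cultures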; conditions: S. cerevisiae rad52 mutant growth inhibition, active compounds read high
Summary of the method: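 Growth of repair-deficient yeast cells was compared between compound-treated and vehicle-treated cultures to give percent inhibition.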

[2] = NCI Yeast Anticancer Drug Screen. Data for the wt1 strain (AID 149);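 further: 0% = growth of vehicle-treated wt1 cultures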; conditions: S. cerevisiae wt1 strain (SPY 50644) growth inhibition, active compounds read high
Summary of the method: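 Growth inhibition read against vehicle controls after compound exposure of the wt1 yeast strain.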

[3] = NCI Yeast Anticancer Drug Screen. Data for the rad50EPP+ strain (AID 151);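 further: 0% = growth of vehicle-treated control cultures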; conditions: S. cerevisiae rad50 mutant strain, active compounds read high
Summary of the method: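 Measured: growth inhibition of rad50EPP+ yeast. Reference: vehicle-treated controls. Screen uses strains with defined genetic alterations in DNA damage repair or cell cycle control.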

[4] = NCI Yeast Anticancer Drug Screen. Data for the mgt1 strain (AID 153); conditions: S. cerevisiae mgt1 mutant growth inhibition, active compounds read high
Summary of the method: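 Compounds were applied to mgt1 mutant yeast, and growth was then compared against vehicle-treated control cultures to give percent inhibition.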

[5] = NCI Yeast Anticancer Drug Screen. Data for the rad50 strain (AID 155);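 further: 0% = growth of vehicle-only cultures of the same strain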; conditions: S. cerevisiae rad50 strain growth inhibition, active compounds read high
Summary of the method: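 Readout: growth inhibition relative to vehicle-treated cultures. Compound exposure was carried out in a genetically defined yeast strain deficient in DNA damage repair.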

[6] = NCI Yeast Anticancer Drug Screen. Data for the mec2-1 strain (AID 157); conditions: S. cerevisiae mec2-1 strain, active compounds read high
Summary of the method: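 Compounds were applied to mec2-1 yeast cells. Their growth was then compared with that of vehicle-treated cultures to give growth inhibition.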

[7] = NCI Yeast Anticancer Drug Screen. Data for the rad14 strain (AID 159);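 further: 0% = growth of vehicle-treated control cultures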; conditions: S. cerevisiae rad14 strain growth inhibition, active compounds read high
Summary of the method: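 Growth inhibition vs vehicle controls; genetically altered yeast strain (DNA damage repair defect) treated with test compounds.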

[8] = NCI Yeast Anticancer Drug Screen. Data for the sgs1 mgt1 strain (AID 161);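 further: 0% = growth of cultures given vehicle only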; conditions: S. cerevisiae sgs1 mgt1 strain, active compounds read high
Summary of the method: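 This yeast growth screen uses a strain with defined DNA-repair lesions; compound-treated growth is compared with vehicle-treated growth.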

[9] = NCI Yeast Anticancer Drug Screen. Data for the CLN2oe strain (AID 163);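 further: 0% = growth of vehicle-only control cultures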; conditions: S. cerevisiae CLN2oe strain, active compounds read high
Summary of the method: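 Cells of an engineered yeast line with disturbed cell-cycle regulation are treated with compound. Inhibition of growth is then calculated relative to the vehicle-treated reference.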

[10] = NCI Yeast Anticancer Drug Screen. Data for the cln2 rad14 strain (AID 165);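 further: 0% = growth equal to vehicle treated cultures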; conditions: S. cerevisiae cln2 rad14 strain, active compounds read high
Summary of the method: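 Strain: cln2 rad14 yeast, altered in cell cycle control and DNA damage repair. Read-out: growth inhibition vs vehicle.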

[11] = NCI Yeast Anticancer Drug Screen. Data for the bub3 strain (AID 167); conditions: S. cerevisiae bub3 mutant strain, active compounds read high
Summary of the method: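 Readout: yeast growth inhibition, expressed relative to vehicle-only wells. The test organism is a mutant strain from a panel with lesions in DNA repair or checkpoint genes.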

[12] = NCI Yeast Anticancer Drug Screen. Data for the wt2 strain (AID 169);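 further: 0% = growth of vehicle-treated yeast cultures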; conditions: S. cerevisiae wt2 strain growth inhibition, active compounds read high
Summary of the method: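 Growth of compound-treated yeast is measured and expressed as inhibition relative to vehicle-only controls.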

[13] = NCI Yeast Anticancer Drug Screen. Data for the mlh1 strain (AID 171);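 further: 0% = growth of vehicle-treated control cultures of the same strain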; conditions: S. cerevisiae mlh1 strain growth inhibition, active compounds read high
Summary of the method: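 Test agents were incubated with yeast bearing a defined DNA damage repair or cell cycle control alteration; values are growth inhibition normalised to vehicle-treated cultures.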

[14] = NCI Yeast Anticancer Drug Screen. Data for the sgs1 strain (AID 173);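 further: 0% = growth of vehicle-only control cultures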; conditions: S. cerevisiae sgs1 mutant, active compounds read high
Summary of the method: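 Strain with an altered DNA repair or cell cycle pathway exposed to compound. Growth then measured. Value = inhibition versus vehicle control.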

[15] = NCI Yeast Anticancer Drug Screen. Data for the mlh1 rad18 strain (AID 175); conditions: S. cerevisiae mlh1 rad18 strain growth inhibition, active compounds read high
Summary of the method: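 A repair-deficient yeast strain is exposed to test compound, and growth is scored relative to vehicle-treated controls.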

[16] = NCI Yeast Anticancer Drug Screen. Data for the rad18 strain (AID 177); conditions: S. cerevisiae rad18 mutant growth inhibition, active compounds read high
Summary of the method: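 DNA-repair-defective yeast; compound treatment; growth inhibition scored against vehicle.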

[17] = at 5.0 µM (retest, dose inferred, filed as 0.5)
[18] = at 50.0 µM (retest, dose inferred, filed as 5.0)

c1ccc2c(c1)NC(NC1Nc3ccccc3N1)N2
growth inhibition ([1]; at 1.2 µM): 0% | growth inhibition ([1]; at 3.7 µM): 4% | growth inhibition ([1]; at 11.0 µM): 6% | growth inhibition ([1]; at 33.0 µM): 19% | growth inhibition ([1]; at 100.0 µM): 31% | growth inhibition ([2]; at 1.2 µM): 0% | growth inhibition ([2]; at 3.7 µM): 5% | growth inhibition ([2]; at 11.0 µM): 4% | growth inhibition ([2]; at 33.0 µM): 9% | growth inhibition ([2]; at 100.0 µM): 19% | growth inhibition ([3]; at 1.2 µM): 9% | growth inhibition ([3]; at 3.7 µM): 23% | growth inhibition ([3]; at 11.0 µM): 34% | growth inhibition ([3]; at 33.0 µM): 38% | growth inhibition ([3]; at 100.0 µM): 48% | growth inhibition ([4]; at 1.2 µM): -4% | growth inhibition ([4]; at 3.7 µM): -7% | growth inhibition ([4]; at 11.0 µM): -4% | growth inhibition ([4]; at 33.0 µM): 0% | growth inhibition ([4]; at 100.0 µM): 10% | growth inhibition ([5]; at 1.2 µM): 1% | growth inhibition ([5]; at 3.7 µM): 5% | growth inhibition [5, 17]: 9% | growth inhibition ([5]; at 11.0 µM): 8% | growth inhibition ([5]; at 33.0 µM): 23% | growth inhibition [5, 18]: 67% | growth inhibition ([5]; at 50.0 µM): 41.5% | growth inhibition ([5]; at 100.0 µM): 40% | growth inhibition ([6]; at 1.2 µM): 5% | growth inhibition ([6]; at 3.7 µM): 7% | growth inhibition [6, 17]: -3% | growth inhibition ([6]; at 11.0 µM): 10% | growth inhibition ([6]; at 33.0 µM): 16% | growth inhibition [6, 18]: 16% | growth inhibition ([6]; at 50.0 µM): 9.05% | growth inhibition ([6]; at 100.0 µM): 20% | growth inhibition ([7]; at 1.2 µM): -4% | growth inhibition ([7]; at 3.7 µM): -1% | growth inhibition ([7]; at 11.0 µM): 3% | growth inhibition ([7]; at 33.0 µM): 12% | growth inhibition ([7]; at 100.0 µM): 26% | growth inhibition [8, 17]: -4% | growth inhibition [8, 18]: 66% | growth inhibition ([8]; at 50.0 µM): 15.7% | growth inhibition ([9]; at 1.2 µM): -6% | growth inhibition ([9]; at 3.7 µM): -17% | growth inhibition ([9]; at 11.0 µM): -9% | growth inhibition ([9]; at 33.0 µM): -7% | growth inhibition ([9]; at 100.0 µM): 8% | growth inhibition [10, 17]: 13% | growth inhibition [10, 18]: 32% | growth inhibition ([10]; at 50.0 µM): -21.1% | growth inhibition ([11]; at 1.2 µM): -2% | growth inhibition ([11]; at 3.7 µM): -4% | growth inhibition [11, 17]: 19% | growth inhibition ([11]; at 11.0 µM): -2% | growth inhibition ([11]; at 33.0 µM): -2% | growth inhibition [11, 18]: 70% (active) | growth inhibition ([11]; at 50.0 µM): 10.8% | growth inhibition ([11]; at 100.0 µM): -10% | growth inhibition ([12]; at 1.2 µM): 0% | growth inhibition ([12]; at 3.7 µM): 0% | growth inhibition ([12]; at 11.0 µM): 0% | growth inhibition ([12]; at 33.0 µM): 8% | growth inhibition ([12]; at 100.0 µM): 19% | growth inhibition ([13]; at 1.2 µM): 3% | growth inhibition ([13]; at 3.7 µM): 1% | growth inhibition ([13]; at 11.0 µM): 4% | growth inhibition ([13]; at 33.0 µM): 10% | growth inhibition ([13]; at 100.0 µM): 14% | growth inhibition ([14]; at 1.2 µM): 0% | growth inhibition ([14]; at 3.7 µM): 3% | growth inhibition ([14]; at 11.0 µM): 9% | growth inhibition ([14]; at 33.0 µM): 12% | growth inhibition ([14]; at 100.0 µM): 16% | growth inhibition [15, 17]: 25% | growth inhibition [15, 18]: 81% (active) | growth inhibition ([15]; at 50.0 µM): 27.6% | growth inhibition ([16]; at 1.2 µM): 3% | growth inhibition ([16]; at 3.7 µM): 10% | growth inhibition ([16]; at 11.0 µM): 29% | growth inhibition ([16]; at 33.0 µM): 49% | growth inhibition ([16]; at 100.0 µM): 64%

NNC(=O)CCc1ccc2ccc3ccccc3c2c1
growth inhibition ([1]; at 1.2 µM): -1% | growth inhibition ([1]; at 3.7 µM): -3% | growth inhibition ([1]; at 11.0 µM): 1% | growth inhibition ([1]; at 33.0 µM): 13% | growth inhibition ([1]; at 100.0 µM): 52% | growth inhibition ([2]; at 1.2 µM): 1% | growth inhibition ([2]; at 3.7 µM): 3% | growth inhibition ([2]; at 11.0 µM): 3% | growth inhibition ([2]; at 33.0 µM): 3% | growth inhibition ([2]; at 100.0 µM): 18% | growth inhibition ([3]; at 1.2 µM): 2% | growth inhibition ([3]; at 3.7 µM): 4% | growth inhibition ([3]; at 11.0 µM): 15% | growth inhibition ([3]; at 33.0 µM): 34% | growth inhibition ([3]; at 100.0 µM): 58% | growth inhibition ([4]; at 1.2 µM): -2% | growth inhibition ([4]; at 3.7 µM): -3% | growth inhibition ([4]; at 11.0 µM): -5% | growth inhibition ([4]; at 33.0 µM): -4% | growth inhibition ([4]; at 100.0 µM): 23% | growth inhibition ([5]; at 1.2 µM): 0% | growth inhibition ([5]; at 3.7 µM): -4% | growth inhibition [5, 17]: -13% | growth inhibition ([5]; at 11.0 µM): 9% | growth inhibition ([5]; at 33.0 µM): 7% | growth inhibition [5, 18]: 7% | growth inhibition ([5]; at 50.0 µM): 28.1% | growth inhibition ([5]; at 100.0 µM): 58% | growth inhibition ([6]; at 1.2 µM): -1% | growth inhibition ([6]; at 3.7 µM): -1% | growth inhibition [6, 17]: -1% | growth inhibition ([6]; at 11.0 µM): 0% | growth inhibition ([6]; at 33.0 µM): 2% | growth inhibition [6, 18]: 2% | growth inhibition ([6]; at 50.0 µM): -10.2% | growth inhibition ([6]; at 100.0 µM): 50% | growth inhibition ([7]; at 1.2 µM): -4% | growth inhibition ([7]; at 3.7 µM): -2% | growth inhibition ([7]; at 11.0 µM): -3% | growth inhibition ([7]; at 33.0 µM): -4% | growth inhibition ([7]; at 100.0 µM): 40% | growth inhibition [8, 17]: -6% | growth inhibition [8, 18]: -14% | growth inhibition ([8]; at 50.0 µM): 20.1% | growth inhibition ([9]; at 1.2 µM): -10% | growth inhibition ([9]; at 3.7 µM): -15% | growth inhibition ([9]; at 11.0 µM): -17% | growth inhibition ([9]; at 33.0 µM): -3% | growth inhibition ([9]; at 100.0 µM): 60% | growth inhibition [10, 17]: -28% | growth inhibition [10, 18]: -15% | growth inhibition ([10]; at 50.0 µM): 24.6% | growth inhibition ([11]; at 1.2 µM): -8% | growth inhibition ([11]; at 3.7 µM): -4% | growth inhibition [11, 17]: -11% | growth inhibition ([11]; at 11.0 µM): -33% | growth inhibition ([11]; at 33.0 µM): 19% | growth inhibition [11, 18]: 54% | growth inhibition ([11]; at 50.0 µM): 37.2% | growth inhibition ([11]; at 100.0 µM): 58% | growth inhibition ([12]; at 1.2 µM): -1% | growth inhibition ([12]; at 3.7 µM): -1% | growth inhibition ([12]; at 11.0 µM): 2% | growth inhibition ([12]; at 33.0 µM): 6% | growth inhibition ([12]; at 100.0 µM): 32% | growth inhibition ([13]; at 1.2 µM): 6% | growth inhibition ([13]; at 3.7 µM): 3% | growth inhibition ([13]; at 11.0 µM): 5% | growth inhibition ([13]; at 33.0 µM): 9% | growth inhibition ([13]; at 100.0 µM): 48% | growth inhibition ([14]; at 1.2 µM): 6% | growth inhibition ([14]; at 3.7 µM): 8% | growth inhibition ([14]; at 11.0 µM): 17% | growth inhibition ([14]; at 33.0 µM): 22% | growth inhibition ([14]; at 100.0 µM): 52% | growth inhibition [15, 17]: -10% | growth inhibition [15, 18]: 22% | growth inhibition ([15]; at 50.0 µM): 71.3% (active) | growth inhibition ([16]; at 1.2 µM): 17% | growth inhibition ([16]; at 3.7 µM): 15% | growth inhibition ([16]; at 11.0 µM): -8% | growth inhibition ([16]; at 33.0 µM): 38% | growth inhibition ([16]; at 100.0 µM): 66%
